Laboratory results reported in PubChem BioAssay (NCI).
Compounds without any hit were thinned out: in the full panel of roughly 83,000, 20% have a hit.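 Plates (96-well) were seeded with cells, treated with compound at one concentration, and incubated for 48 hours before percent growth was determined.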 A number with no mark means an inactive call. Calls of active or inactive are those of the source. Rule for the calls: active = growth percent below 10; inactive = the rest.

Tested on: SK-MEL-28 melanoma
Assay: NCI-60 one-dose screen, 48 h (100 = growth as untreated, 0 = no growth, -100 = all killed)
Conditions: 10 µM

**Q.** Which growth does the source give for `CCCCCCCCCCCC(=O)NCCCN(C)C` here?
**A.** 91.9%

**Q.** How did the growth turn out when `Nc1ccc(C2=CC(c3ccc(Cl)cc3)N3C=CSC3=N2)cc1` (stereo unspecified) was run?
**A.** -89.7% (active)

**Q.** With `CC(=O)n1nc(C(=O)OC(C)(C)C)c2cc(F)c(F)cc21` as the molecule, how does the growth read?
**A.** 96.8%

**Q.** How did the growth turn out when `COC(=O)c1c(C)nc(Nc2nc3ccccc3s2)nc1-c1ccc(Cl)cc1Cl` was run?
**A.** 109%

**Q.** `O=C(O)CCCCSCCCCC(=O)O` was tested. Which growth did it give?
**A.** 114%

**Q.** For `COc1cc(-c2nc3ccc(C)cc3[nH]2)ccc1OCC(=O)N=Nc1c(O)[nH]c2ccccc12`, which growth is on record?
**A.** -77.5% (active)

**Q.** Which growth does the source give for `CC1=CSC2=NC(c3ccc(Cl)c(Cl)c3)=CC(c3ccc(Cl)cc3)N12` (stereo unspecified) here?
**A.** 37.4%

**Q.** For `COc1ccc(Nc2ccnc(N3CCN(c4ccnc5cc(Cl)ccc45)CC3)n2)cc1`, which growth is on record?
**A.** 5.19% (active)

**Q.** `Cn1cnc([N+](=O)[O-])c1/C=C1\Oc2ccc(Cl)cc2C1=O` was tested. Which growth did it give?
**A.** 105%

**Q.** How did the growth turn out when `CCOC(=O)Cn1nnc(-c2ccc(OCc3ccccc3F)cc2)n1` was run?
**A.** 72.9%

**Q.** For `COc1ccc(/C(CS(=O)(=O)c2ccccc2)=N\O)cc1`, which growth is on record?
**A.** 100%

**Q.** How did the growth turn out when `COc1ccc(S(=O)(=O)Nc2cc(/C=C\c3cc(OC)c(OC)c(OC)c3)ccc2OC)cc1` was run?
**A.** 48.8%

**Q.** With `COc1ccc2nc(C)cc(Nc3ccc(Cl)cc3)c2c1` as the molecule, how does the growth read?
**A.** 105%

**Q.** With `COc1cc(-c2nc3ccc(C)cc3[nH]2)ccc1OCc1nnc(-c2ccc(CC(C)C)cc2)o1` as the molecule, how does the growth read?
**A.** 87.8%

**Q.** With `Cc1noc(C)c1-c1ccc2nc(NC(=O)[C@H]3CCN(C#N)C3)cn2c1` as the molecule, how does the growth read?
**A.** 104%

**Q.** How did the growth turn out when `COc1ccc(COC(=O)CC(C)C)cc1` was run?
**A.** 110%
